Compound activity as filed in PubChem.
The list is not random: actives were taken first. Their share in the collection is about 4.6%.
TRHR enhancer: qHTS for Small Molecule Agonists and Allosteric Enhancers of Human TRH Receptor: Primary Screen for Enhancers; Thyrotropin-releasing hormone receptor (Homo sapiens), P34981; TRHR cells, fluo-8 calcium fluorescence, EC20 TRH enhancement; enhancement, % at 2 µM; 360,000 tested, 0.66% active; AID 493056, 2011; in the data active means enhancement above about 30%; further: 0% is about no effect
Target sequence (P34981 whole entry, looked up): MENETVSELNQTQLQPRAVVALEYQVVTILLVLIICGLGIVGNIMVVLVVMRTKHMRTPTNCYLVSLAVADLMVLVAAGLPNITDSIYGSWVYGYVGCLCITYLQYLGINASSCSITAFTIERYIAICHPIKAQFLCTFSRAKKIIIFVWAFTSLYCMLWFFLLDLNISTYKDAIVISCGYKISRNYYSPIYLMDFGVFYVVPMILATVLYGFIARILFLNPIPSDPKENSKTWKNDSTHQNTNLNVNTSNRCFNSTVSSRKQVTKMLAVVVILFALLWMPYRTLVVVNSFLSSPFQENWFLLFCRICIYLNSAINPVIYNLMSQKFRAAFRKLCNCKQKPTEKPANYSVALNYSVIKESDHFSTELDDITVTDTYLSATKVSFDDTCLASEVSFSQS
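Enhancer read-out: after compound pinning and an initial kinetic agonist-mode read, an EC20 of TRH (10 nM final) was injected and fluo-8 calcium signal (Ex 480/Em 530) followed at 1 s/cycle for 100 cycles in TRHR-expressing cells.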
D1 antagonist: Antagonist of Human D 1 Dopamine Receptor: qHTS | D(1A) dopamine receptor (Homo sapiens), P21728 | HEK293 TREx D1 cells, calcium flux, dopamine EC80; stronger effect = lower value | activity change, negative = inhibition, % at 10 µM | 360,000 tested, 3.2% active; in the data active means activity change below about -30%; further: on the % scale 0 is the no-effect control and ±100 the full control effect
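Cells carrying a force-coupled, tetracycline-inducible human D1 receptor report calcium flux. Each well gets a 10 s baseline, compound with 180 s monitoring, then an EC80 dopamine stimulus with a second 180 s kinetic read.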
D1 agonist: Allosteric Agonists of the Human D1 Dopamine Receptor: qHTS; D(1A) dopamine receptor (Homo sapiens), P21728; HEK293 T-REx D1 cells, calcium flux, agonist mode; activation, % at 2 µM; 360,000 tested, 1% active; further: 0% is about no effect
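Tetracycline-induced HEK293 TREx D1 cells, force-coupled to calcium signalling, were dye-loaded with a no-wash calcium kit. Compound was pin-added after a 10 s baseline. Fluorescence was read kinetically at 1 cycle/s for 180 s, with calcium rises flagged as agonism.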
D1 PAM: Potentiators of Human D1 Dopamine Receptor: qHTS; AID 504651, 2011; HEK293 TREx D1 cells, calcium flux, dopamine EC20 potentiation; 360,000 tested, 0.036% active; potentiation, % at 10 µM; in the data active means potentiation above about 30%; further: 0% is about no effect
TRHR ag: qHTS for Small Molecule Agonists and Allosteric Enhancers of Human TRH Receptor: Primary Screen for Agonists. 360,000 tested, 0.18% active. TRHR cells, calcium flux fluo-8, FDSS agonist mode. AID 493084, 2011. activation, % at 2 µM. Thyrotropin-releasing hormone receptor (Homo sapiens), P34981; further: 0% is about no effect
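Read-out: compound-evoked intracellular calcium rise in TRHR cells, fluo-8 dye, kinetic FDSS fluorescence at 1 s/cycle following a 10-cycle baseline. Cells cultured overnight before dye loading (30 min–1.5 h, RT).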
Epigenetic derep: Quantitative High-Throughput Screen for Regulators of Epigenetic Control | murine LDR cells, GFP reporter derepression, 30 h | Potency, µM (titrated, usually from 53.9 µM), without a hit: at the highest dose GFP activation, hits mostly activators | 280,000 tested, 0.2% active | AID 1865, 2009; active means well fitted activation curve with a large enough effect; further: potency means the concentration at half of the fitted maximal effect; % of control where 0% means no effect; nearly all actives have a fitted effect of over 60% in size
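Murine LDR cells bearing a silenced CMV-driven GFP reporter were exposed to compound for 30 h at 37 C. After PBS washes, GFP-positive cells (20-120 um objects) counted by laser-scanning microplate cytometry.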
Starred values were filed as active, the others as inactive; / = no result shown; [ ] = another dose, or the depositor's remark. Unless noted, no stated cut-off is given here; in the data, active means activation above about 30%; inactive means the rest.

SMILES	TRHR enhancer	D1 antagonist	D1 agonist	D1 PAM	TRHR ag	Epigenetic derep
CCC(C)NCCOc1cccc(Br)c1 (centres undefined)	-1	5	5	-3	-1	0%
COc1ccc(CCC(=O)Nc2cccc(S(=O)(=O)N3CCCCCC3)c2)cc1OC	-7	-31*	10	-4	0	/
CCOC(=O)N1CCc2c(sc3c2c(=O)n(CCc2ccccc2)c(=O)n3Cc2cc(C)ccc2C)C1	1	-51*	2	-4	1	-2%
COc1ccccc1NC(=O)CN1CCN(C(=O)C2CCCO2)CC1 (centres undefined)	32*	-23	3	1	0	/
CCc1ccc(S(=O)(=O)Nc2ccc(Cl)cn2)cc1	0	-92*	1	-5	-1	/
CC(C)N1CCc2c(sc(NC(=O)c3ccc4ccccc4c3)c2C(N)=O)C1	10	-10	24	-3	31*	/
COc1cccc(CNC(=O)C2CCC(CNS(=O)(=O)c3cccc4nsnc34)CC2)c1 (centres undefined)	2	-41*	5	-7	0	-2%
COc1cc2c(cc1OC)CN(C(=O)c1nn(Cc3ccccc3)c(=O)c3ccccc13)CC2	-6	-14	3	-11	0	/
CCOC(=O)N1CCC(N2Cc3cccc(C(=O)Nc4ccc(F)cc4)c3C2=O)CC1	-2	-53*	0	-2	0	0%
COc1ccc(Cl)cc1NC(=O)CCS(=O)(=O)c1nc(-c2cccs2)cc(C(F)(F)F)n1	-11	-35*	5	0	1	-1%
Cc1noc(C)c1-c1ccc2ncnc(NCc3cccc(-c4ccccc4)c3)c2c1	1	-34*	16	-6	1	/
CC(=O)O[C@@H]1C(=O)[C@@]2(C)[C@H](O)C[C@H]3OC[C@]3(OC(C)=O)[C@@H]2[C@H](OC(=O)c2ccccc2)[C@@]2(O)C[C@H](OC(=O)[C@@H](O)[C@@H](NC(=O)c3ccccc3)c3ccccc3)C(C)=C1C2(C)C (stereo in doubt)	/	/	/	/	/	2%[16.9 µM]
CCN(CC)CCNC(=O)c1sc2ncccc2c1-n1cccc1	1	-36*	5	0	1	-2%
CCOC(=O)c1cc2c(=O)n3ccccc3nc2n(Cc2ccco2)c1=NC(=O)c1cccc(Br)c1	18	-4	1	0	3	-1%
O=C(COC(=O)C1CCN(c2ccc(C(F)(F)F)cn2)CC1)c1ccc(F)cc1	3	-35*	43*	-7	0	/
CCc1ccc(NC(=O)c2sc3ncnc(N(C)C4CCCCC4)c3c2C)cc1	0	-7	6	-3	1	-1%
COc1ccc(CCNC(=O)CCc2c(C)nc3cc(-c4cccc(F)c4)nn3c2C)cc1OC	6	-34*	2	0	0	0%
O=C(CCCN1C(=O)CCC1=O)Nc1ccc(Br)cc1F	1	-32*	1	-3	0	0%
Cc1ccc2cccc(OCCOCCOc3ccccc3Br)c2n1	5	15	3	5	0	-4%
Cc1cccc(CC(=O)N2CC(=O)Nc3ccc(Br)cc3C2c2ccc(F)cc2)c1 (centres undefined)	5	25	2	0	0	1%
O=S(=O)(c1ccc(Oc2ccc(S(=O)(=O)N(CCO)CCO)cc2)cc1)N(CCO)CCO	21	-15	-2	-1	0	0%
CC(NC(=O)c1cc2cc(F)ccc2[nH]1)c1ccccc1 (centres undefined)	25	-55*	17	-16	1	/
Cc1ccc(S(=O)(=O)N(C)C)cc1NC(=O)COC(=O)c1ccc2ccccc2n1	6	-55*	0	1	0	/
Cc1ccc(NC(=O)CCc2c(C)nc3ncnn3c2C)cc1Cl	1	-9	0	1	0	0%
Cc1c(O)c(S(=O)(=O)c2ccccc2)c(=O)n(-c2ccccc2)c1-c1ccccc1	0	-13	2	0	0	0%
NC(=O)[C@@H]1CCCN1	/	/	/	/	/	1%
